Here are results for 44 compounds from ChEMBL document CHEMBL3988442, “University of Dundee, Small-Polar-MMV Screening Library” (2021).

Experiment [1] has as its target T1, Aspartate--tRNA(Asp/Asn) ligase (Mycobacterium tuberculosis (strain ATCC 25618 / H37Rv)) (UniProt P9WFW3). Note: in the data most compounds retested in dose-response had high values.
T1 sequence (whole entry): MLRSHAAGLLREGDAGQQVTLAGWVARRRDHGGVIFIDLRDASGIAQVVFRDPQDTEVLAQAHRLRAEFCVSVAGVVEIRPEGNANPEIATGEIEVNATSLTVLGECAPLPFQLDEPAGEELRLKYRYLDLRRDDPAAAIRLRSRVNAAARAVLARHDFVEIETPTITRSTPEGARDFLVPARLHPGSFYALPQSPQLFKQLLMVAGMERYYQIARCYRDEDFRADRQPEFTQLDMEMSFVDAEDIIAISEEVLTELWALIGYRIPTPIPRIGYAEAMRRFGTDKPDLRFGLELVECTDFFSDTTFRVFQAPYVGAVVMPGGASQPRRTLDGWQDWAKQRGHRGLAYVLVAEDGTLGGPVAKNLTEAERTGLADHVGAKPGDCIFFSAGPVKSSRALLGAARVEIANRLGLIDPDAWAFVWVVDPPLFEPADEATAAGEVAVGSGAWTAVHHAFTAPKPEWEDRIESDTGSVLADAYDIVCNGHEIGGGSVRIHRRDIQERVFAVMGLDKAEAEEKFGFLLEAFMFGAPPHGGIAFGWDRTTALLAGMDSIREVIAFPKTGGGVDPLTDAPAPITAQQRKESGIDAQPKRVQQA
The experiment can be described thus: Assay for Asp RNA synthetase-1 from Mycobacterium tuberculosis. The experiment is classed as functional. Further details: scale not given: direction of the effect not stated beside the values. The following applies: 30 µM.

Experiment [2] addresses Shiga toxin 2 (Escherichia coli O157:H7) (UniProt P09385+P09386). As to the kind of experiment: E. coli 0.157:H7 Shiga Toxin SOP - stx2 screening assay. It counts as functional. Also noted: scale not given: direction of the effect not stated beside the values. The following applies: 30 µM.

On to `O=C(NC1CC1)[C@@H]1CCO[C@@H]2CCN(C3CCOCC3)C[C@@H]21`, for which the Percent Effect in experiment [1] was -3.45%; in experiment [2] it was -22%.

Regarding `N#Cc1c(F)cccc1N1CCN(S(=O)(=O)c2cccs2)CC1`, the figures for the Percent Effect in experiment [1] and in experiment [2] were 4.83% and -12.3%, respectively.

Consider `CC(CCN1CCn2nc(CNC(=O)N(C)C)cc2C1)c1ccccc1` (stereo not drawn), for which the Percent Effect is -3.2% in experiment [1] and -1.92% in experiment [2].

On to `CC(C)C(=O)N1CCN(C(=O)c2cc(C(C)C)on2)[C@H]2CS(=O)(=O)C[C@H]21`, for which the Percent Effect in experiment [1] is -1.39%; in experiment [2], -14.2%.

Consider `Cc1ccc(N2CC[C@H]3C[C@@H](C(=O)N4CCOCC4)O[C@H]3C2)nn1`, for which the Percent Effect stood at 0.749% in experiment [1] and 12.8% in experiment [2].

As for `CCN1CCO[C@]2(CCC[C@H]2COCc2csc(C)n2)C1`, the Percent Effect in experiment [1] is -0.869%; in experiment [2] it was 7.16%.

As for `COc1cccc(CN2CCC(c3nccn3C(C)C)CC2)c1`, the Percent Effect is 1.9% in experiment [1] and -26.4% in experiment [2].

In the case of `C[C@@H]1CN(C2(C(=O)N3CCOCC3)Cc3ccccc3C2)C[C@H](C)O1`, the Percent Effect was 0.585% in experiment [1] and -11.4% in experiment [2].

`O=C(c1ccc(C(F)(F)F)nc1)N1CCCC(n2cncn2)C1` (stereo not drawn): the Percent Effect in experiment [1] was -4.88%; in experiment [2] it was -8.71%.

Take `O=C(NCc1ccccn1)[C@@H]1CCO[C@@H]2CCN(Cc3ccoc3)C[C@H]21`: the Percent Effect in experiment [1] was 7.04%; in experiment [2], 4.93%.

With `Cn1c2c(ccc1=O)CC(NS(C)(=O)=O)CC2` (stereo not drawn), the Percent Effect was -0.956% in experiment [1] and -18% in experiment [2].

For the compound `C[S+]([O-])c1nncn1CC(=O)c1ccc(Cl)c(Cl)c1` (stereo not drawn), the Percent Effect is 1.03% in experiment [1] and -25.1% in experiment [2].

Take `CCC(C)N(C)CCNC(=O)NCc1cccc(-n2cncn2)c1` (stereo not drawn): the Percent Effect in experiment [1] was -1.54%; in experiment [2], -5.27%.

Take `CC(C)NC(=O)C1CN(C(N)=O)Cc2ccnn2C1` (stereo not drawn): the Percent Effect was -3.46% in experiment [1] and -5.82% in experiment [2].

Turning to `O=S(=O)(c1cccs1)N1CCCn2cnc(CN3CCCC3)c2C1`, the Percent Effect was 6.2% in experiment [1] and -4.47% in experiment [2].

For the compound `CN(C)C(=O)[C@H]1C[C@@H]2CN(S(=O)(=O)Cc3ccccc3)C[C@H]1O2`, the Percent Effect in experiment [1] was 3.99%; in experiment [2] it was -3.49%.

As for `COc1cccc(OCC(=O)NS(=O)(=O)c2ccc(C)s2)c1`, the Percent Effect in experiment [1] is 1.83%; in experiment [2] it was -6.18%.

As to `CN(C)S(=O)(=O)N1CCC2(CCCN(Cc3ccc(F)cc3)C2=O)C1` (stereo not drawn), the Percent Effect in experiment [1] is -2.05%; in experiment [2], -20.5%.

`Cc1ncsc1CCC(=O)NCc1cc2n(n1)CCN(C(=O)N(C)C)C2`: the Percent Effect in experiment [1] is -4.32%; in experiment [2], -29.5%.

`CCOc1ccc(C#N)cc1NCC(=O)Nc1cc(C)no1`: the Percent Effect is -5.54% in experiment [1] and -11.5% in experiment [2].

In the case of `Cc1nc(C)n(CC2CCCN2Cc2cn3c(C)cccc3n2)n1` (stereo not drawn), the Percent Effect is -5.04% in experiment [1] and -2.35% in experiment [2].

Take `Cc1c[nH]cc1C(=O)N1CCN(Cc2nc(C(C)C)no2)CC1`: the values for the Percent Effect in experiment [1] and in experiment [2] were -3.47% and 9.19%, respectively.

As for `Cc1nc(C2CCCN2CC(=O)NCCOc2ccccc2)no1` (stereo not drawn), the Percent Effect in experiment [1] was 1.81%; in experiment [2], -11.3%.

For `CCC(C)(NCC(=O)Nc1nc(C)cs1)c1nc(C)cs1` (stereo not drawn), the Percent Effect in experiment [1] is 2.89%; in experiment [2], -28.4%.

As for `Cn1cc(CN2CCn3cc(CNC(=O)c4cccn4C)nc3C2)cn1`, the Percent Effect in experiment [1] was 2.49%; in experiment [2] it was -19.5%.

As to `CC(C)[C@H](NC(=O)NC1CCS(=O)(=O)C1)C(=O)NCc1cccnc1` (stereo partly drawn), the values for the Percent Effect in experiment [1] and in experiment [2] were -2.09% and -28.7%, respectively.

As to `CCN(C1CCS(=O)(=O)C1)S(=O)(=O)c1cccc2cc(C)cnc12` (stereo not drawn), the Percent Effect in experiment [1] was -1.66%; in experiment [2], 30.4%.

On to `COc1cc2nc(C)n(CC(=O)O)c(=O)c2cc1OC`, for which the figures for the Percent Effect in experiment [1] and in experiment [2] were 1.68% and -6.96%, respectively.

As to `CCO[C@@H]1CCN(C(=O)c2ccc[nH]2)[C@@H]1Cc1cnn(C)c1`, the figures for the Percent Effect in experiment [1] and in experiment [2] were -1.78% and 5.04%, respectively.

Consider `Cc1nc(C)n(CC2CCCCN2CCC(=O)Nc2cc(C)on2)n1` (stereo not drawn), for which the Percent Effect in experiment [1] is -3.42%; in experiment [2], 5.91%.

On to `CC(O)CN1CCN(C(=O)c2ccc(Cn3cccn3)cc2)CC1` (stereo not drawn), for which the Percent Effect came to 5.51% in experiment [1] and 14.6% in experiment [2].

With `CN(CC(=O)N1CCC(Oc2ccccc2)CC1)c1cnccn1`, the Percent Effect in experiment [1] is 0.175%; in experiment [2] it was -7.36%.

For `CNC(=O)c1cnc(/C=C/c2cc(OC)c(OC)c(OC)c2)s1`, the Percent Effect was -0.971% in experiment [1] and -44.8% in experiment [2].

On to `CN1CCCN(C[C@@H]2CN(C(=O)CCC3CCCC3)C[C@@H]2CO)CC1`, for which the values for the Percent Effect in experiment [1] and in experiment [2] were 6.99% and -19.6%, respectively.

`Cn1cc(CN2CC[C@H]3OCC[C@@H](C(=O)N4CCCCO4)[C@@H]3C2)cn1`: the Percent Effect is 2.85% in experiment [1] and -10.1% in experiment [2].

Consider `CCc1nnsc1C(=O)NCCn1nc2ccccn2c1=O`, for which the Percent Effect in experiment [1] was -6.91%; in experiment [2], -19.6%.

Regarding `CCn1ccnc1CN1CCN(Cc2ccc(C#N)cc2)CC1`, the Percent Effect in experiment [1] was -0.278%; in experiment [2] it was -29.2%.

Turning to `CC(C)NC(=O)CC1COC2(CCN(Cc3ccccc3)CC2)C1` (stereo not drawn), the Percent Effect in experiment [1] is -2.02%; in experiment [2], -36%.

With `Cc1ccc(OC2(C(=O)O)CCN(C(=O)c3ccc(F)cc3)CC2)cn1`, the Percent Effect in experiment [1] is -4.69%; in experiment [2] it was 10.4%.

Take `CCc1nc(C2CCCN2CC(=O)Nc2nncs2)no1` (stereo not drawn): the Percent Effect in experiment [1] is -0.364%; in experiment [2], 2.9%.

Turning to `Cc1ccc(NC(=O)Cn2cc(I)cn2)cc1`, the Percent Effect in experiment [1] is 1.25%; in experiment [2] it was -45.6%.

As for `Cc1cc(C)n(C2CN(CC(O)c3ccc(F)cc3)C2)n1` (stereo not drawn), the Percent Effect in experiment [1] worked out at 2.19%; in experiment [2], 6.15%.

Take `CCn1cnnc1CNC(=O)NC(C)C(C)C` (stereo not drawn): the Percent Effect is -2.43% in experiment [1] and 7.89% in experiment [2].

On to `Cc1ccc2c(n1)N(C)CCN(C(=O)NC1CC1)C2`, for which the Percent Effect in experiment [1] is 7.86%; in experiment [2], -7.89%.
